A number with no mark means an inactive call. Records with an inconclusive call do not appear. Calls of active or inactive are those of the source. Unless noted, calls follow the shape of the dose curve; as a rule, active = well fitted curve in the direction sought with a large enough effect in the repeat runs; inconclusive = weak or mixed curves; inactive = no such curve, though single readings can be large; an effect the other way counts as inactive or inconclusive.

Assay [1] can be described thus: qHTS assay to identify small molecule antagonists of the glucocorticoid receptor (GR) signaling pathway - cell viability counter screen (AID 720693). Also: nearly all actives have a fitted effect of over 55% in size. For orientation: In qHTS, concentration-response curves come from the screen itself.
Assay [2] is described as follows: qHTS assay for identifying genotoxic compounds that show differential cytotoxicity against isogenic chicken DT40 cell lines with known DNA damage response pathways - wild type cell line (AID 743012). Also: nearly all actives have a fitted effect of over 60% in size. Also: potency is read from the fitted curve at half-maximal effect. An outline of the steps: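 Parental DNA repair-proficient DT40 cells, 300 per well, were pre-incubated ~0.5 h at 37 C/5% CO2, pin-dosed with compounds in DMSO, then incubated 40 h. Viability was read as CellTiter-Glo luminescence after 30 min at room temperature.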

A short description of assay [3]: qHTS assay for identifying genotoxic compounds that show differential cytotoxicity against isogenic chicken DT40 cell lines with known DNA damage response pathways - Rev3 mutant cell line (AID 743014). Also: nearly all actives have a fitted effect of over 55% in size. Also: potency is read from the fitted curve at half-maximal effect.
The nature of assay [4]: qHTS assay for identifying genotoxic compounds that show differential cytotoxicity against isogenic chicken DT40 cell lines with known DNA damage response pathways - Rad54/Ku70 mutant cell line (AID 743015). Also: nearly all actives have a fitted effect of over 60% in size. Also: potency is read from the fitted curve at half-maximal effect.
The nature of assay [5]: qHTS assay to identify small molecule antagonists of the androgen receptor (AR) signaling pathway - cell viability counter screen (AID 743033; also: nearly all actives have a fitted effect of over 45% in size).
Assay [6] can be described thus: qHTS assay to identify small molecule antagonists of the androgen receptor (AR) signaling pathway using the MDA cell line - cell viability counter screen (AID 743041; also: nearly all actives have a fitted effect of over 45% in size). An outline of the steps: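 Cells were plated at 3,000 per well and left 5 h. Compounds in DMSO were then pinned in, followed by R1881. After 16 h at 37C, CellTiter-Fluor fluorescence gave viability.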

Assay [7] is described as follows: qHTS assay to identify small molecule antagonists of the thyroid receptor (TR) signaling pathway - cell viability counter screen (AID 743064). Also: nearly all actives have a fitted effect of over 50% in size. An outline of the steps: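 Compounds were tested on GH3.TRE-Luc cells in the presence of T3 at 1 nM final. Following 23.5 h at 37 °C, cell viability was quantified by CellTiter-Fluor.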
The target in assay [8] is Androgen receptor (Homo sapiens) (UniProt P10275). Description: qHTS assay to identify small molecule agonists of the androgen receptor (AR) signaling pathway using the MDA cell line (AID 743040; also: nearly all actives have a fitted effect of over 20% in size). In a few lines: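 Cells plated, 5 h at 37C/0% CO2; compound or DMSO pinned; 16 h at 37C; ONE-Glo added; luminescence measured after 30 min at room temperature. Reporter line: MDA-kb2 with MMTV-luciferase responsive to AR and GR.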

The target is the same in assay [9]. Put plainly: qHTS assay to identify small molecule antagonists of the androgen receptor (AR) signaling pathway using the MDA cell line (AID 743042; also: nearly all actives have a fitted effect of over 55% in size). An outline of the steps: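 Antagonist mode: compounds plus R1881 agonist added to MDA-kb2 AR-luc cells, incubated 16 h at 37C. Luciferase reporter luminescence quantified, with multiplexed CellTiter-Fluor readout for cell viability.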

The target is the same in assay [10]. Put plainly: qHTS assay to identify small molecule agonists of the androgen receptor (AR) signaling pathway (AID 743036; active = well fitted activation curve with a large enough effect in the signal ratio in the repeat runs, with a control signal flat, not every such curve was filed as active; the % refers to the signal ratio). In a few lines: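 Beta-lactamase under UAS control, stably integrated in HEK293 GripTite cells, reports receptor activation. After 16 h compound treatment, cells received FRET substrate for 2 h at room temperature before fluorescence reading.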

Sequence of Androgen receptor (Homo sapiens) (P10275 whole entry, looked up): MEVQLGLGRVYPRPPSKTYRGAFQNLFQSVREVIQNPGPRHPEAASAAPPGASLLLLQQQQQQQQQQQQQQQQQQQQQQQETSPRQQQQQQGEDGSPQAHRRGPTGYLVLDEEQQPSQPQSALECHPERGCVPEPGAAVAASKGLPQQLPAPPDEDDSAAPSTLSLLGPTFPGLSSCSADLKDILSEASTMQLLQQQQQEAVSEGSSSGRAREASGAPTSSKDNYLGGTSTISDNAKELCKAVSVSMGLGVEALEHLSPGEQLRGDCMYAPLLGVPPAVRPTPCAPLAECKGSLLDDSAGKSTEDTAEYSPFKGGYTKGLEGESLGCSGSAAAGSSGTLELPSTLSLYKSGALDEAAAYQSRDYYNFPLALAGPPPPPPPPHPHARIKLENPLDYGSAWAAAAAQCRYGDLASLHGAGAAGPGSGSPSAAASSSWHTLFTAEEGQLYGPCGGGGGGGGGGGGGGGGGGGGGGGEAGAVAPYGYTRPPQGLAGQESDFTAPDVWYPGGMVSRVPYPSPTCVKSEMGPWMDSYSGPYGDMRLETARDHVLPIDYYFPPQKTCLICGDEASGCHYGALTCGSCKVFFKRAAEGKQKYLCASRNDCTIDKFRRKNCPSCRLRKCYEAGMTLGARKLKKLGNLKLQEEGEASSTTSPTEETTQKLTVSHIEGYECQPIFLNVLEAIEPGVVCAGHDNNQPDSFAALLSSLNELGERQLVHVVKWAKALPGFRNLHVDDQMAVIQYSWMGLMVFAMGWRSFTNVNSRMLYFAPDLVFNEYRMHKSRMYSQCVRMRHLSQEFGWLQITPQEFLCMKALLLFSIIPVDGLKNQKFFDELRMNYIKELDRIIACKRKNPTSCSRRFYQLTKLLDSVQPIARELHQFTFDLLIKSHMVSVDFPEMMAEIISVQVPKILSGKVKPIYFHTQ

For the compound `Cc1ccccc1OCC(=O)O`, the compound was classed as inactive in assay [1], in [5] and in assay [6]. For the same compound, the Potency entry in assay [2], in assay [3] and in assay [4] was “inactive” throughout.
Consider `CC(C)=CCC/C(C)=C\C#N`, for which the call in assay [1], in [5] and in assay [6] was inactive. The Potency entry in assay [2], in assay [3] and in assay [4] was “inactive” each time.
With `CC(CC(=O)Cl)CC(C)(C)C` (stereo not drawn), the compound was called inactive in assay [1], in assay [5] and in assay [6]. Further, the Potency entry in assay [2], in assay [3], in [4] and in assay [7] was “inactive” each time.
Turning to `C/C=C(\C)C(=O)OC/C=C(\C)CCC=C(C)C`, the compound was classed as inactive in assay [1] and in [5]. Also, the Potency result in assay [2], in assay [3] and in [4] was “inactive” each time.
Turning to `O=C(O)CCCCCCCCCC(=O)O`, the compound was classed as inactive in assay [1], in assay [5], in assay [8] and in assay [9]. The Potency is 30.6 µM (active) in assay [2], 34.4 µM (active) in assay [3] and 27.3 µM (active) in assay [4].
In the case of `COc1cc(OC)cc(OC)c1`, the outcome in assay [1], in assay [5], in [10], in assay [8], in [6] and in [9] was inactive. For the same compound, the Potency entry in assay [2], in [3], in assay [4] and in assay [7] was “inactive” throughout.
Consider `c1coc(Cn2cccc2)c1`, for which the call in assay [1], in [5] and in [6] was inactive. For the same compound, the Potency entry in assay [2], in assay [3] and in assay [4] was “inactive” each time.
On to `CCN1CCN(C(=O)N[C@@H](C(=O)N[C@@H]2C(=O)N3C(C(=O)O)=C(CSc4nnnn4C)CS[C@H]23)c2ccc(O)cc2)C(=O)C1=O`, for which the compound was called inactive in [1], in [5] and in [6]. In addition, the Potency result in assay [2], in [3], in assay [4] and in [7] was “inactive” throughout.
As for `CCCCC(CC)CCC(CC(C)C)OS(=O)(=O)O` (stereo not drawn), the compound was called inactive in assay [1], in assay [5] and in assay [6]. Besides, the Potency result in [2], in assay [3], in assay [4] and in assay [7] was “inactive” each time.
Take `CCCCCCCCCCCBr`: the compound was called inactive in assay [1], in [5] and in assay [6]. In addition, the Potency result in [2], in assay [3], in [4] and in [7] was “inactive” each time.
`CNC(C)=O`: the compound was classed as inactive in assay [1], in assay [5] and in [6]. In addition, the Potency entry in [2], in assay [3], in assay [4] and in [7] was “inactive” each time.
On to `NC[C@H]1O[C@H](O[C@H]2[C@H](O)[C@@H](O[C@H]3O[C@H](CO)[C@@H](O)[C@H](N)[C@H]3O)[C@H](N)C[C@@H]2N)[C@H](N)[C@@H](O)[C@@H]1O`, for which the outcome in [1], in assay [5] and in assay [6] was inactive. In addition, the Potency result in assay [2], in [3], in assay [4] and in assay [7] was “inactive” each time.
Turning to `CCN(CC)CC`, the compound was called inactive in assay [1], in assay [5] and in [6]. Also, the Potency result in assay [2], in assay [3], in [4] and in assay [7] was “inactive” in each case.
Take `N=C(N)N1CCc2ccccc2C1`: the outcome in assay [1], in [5] and in assay [6] was inactive. For the same compound, the Potency entry in assay [2], in assay [3], in assay [4] and in [7] was “inactive” in each case.
For `CCCCCCCCCCCC(C)=O`, the result in [1], in assay [5] and in [6] was inactive. In addition, the Potency entry in assay [2], in assay [3], in [4] and in assay [7] was “inactive” each time.
In the case of `CC(C)C(C)C`, the compound was classed as inactive in [1], in [5] and in [6]. Moreover, the Potency result in assay [2], in assay [3], in [4] and in assay [7] was “inactive” in each case.
On to `Cc1cc(N)no1`, for which the call in [1], in assay [5] and in assay [6] was inactive. In addition, the Potency entry in assay [2], in [3], in [4] and in assay [7] was “inactive” in each case.
In the case of `CC1(C)CC(N)CC(C)(C)N1`, the result in [1], in [5] and in assay [6] was inactive. The Potency result in assay [2], in assay [3], in assay [4] and in [7] was “inactive” each time.
As for `CC(C)(C)c1ccc(N)cc1`, the compound was called inactive in assay [1], in [5] and in [6]. The Potency result in assay [2], in [3], in assay [4] and in [7] was “inactive” each time.
Regarding `CCCCCCCOC(C)=O`, the result in [1], in assay [5] and in assay [6] was inactive. Moreover, the Potency result in assay [2], in [3], in assay [4] and in assay [7] was “inactive” throughout.
On to `CCOC(=O)CC`, for which the call in [1], in [5] and in assay [6] was inactive. For the same compound, the Potency entry in assay [2], in assay [3], in [4] and in assay [7] was “inactive” each time.
`CC(=O)SC[C@@H](C)C(=O)N1CCC[C@H]1C(=O)N[C@@H](Cc1ccccc1)C(=O)O`: the result in assay [1], in [5] and in assay [6] was inactive. The Potency entry in assay [2], in assay [3], in assay [4] and in [7] was “inactive” throughout.
Turning to `COC(=O)c1ccc(C(=O)O)cc1`, the compound was classed as inactive in [1], in assay [5] and in [6]. Also, the Potency result in assay [2], in assay [3], in [4] and in assay [7] was “inactive” each time.
Take `Cc1ccccc1C#N`: the compound was called inactive in [1], in assay [5] and in assay [6]. For the same compound, the Potency entry in assay [2], in assay [3], in assay [4] and in assay [7] was “inactive” in each case.
Regarding `CN(C)CCc1c[nH]c2ccc(C[C@H]3COC(=O)N3)cc12`, the compound was called inactive in assay [1], in assay [5] and in assay [6]. The Potency result in assay [2], in assay [3], in [4] and in assay [7] was “inactive” in each case.
With `CCN1CCN(C(=O)N[C@@H](C(=O)N[C@@H]2C(=O)N3[C@@H]2SC(C)(C)[C@H]3C(=O)O)c2ccccc2)C(=O)C1=O`, the outcome in [1], in assay [5] and in assay [6] was inactive. The Potency result in [2], in assay [3], in assay [4] and in assay [7] was “inactive” each time.
`CC(=O)Oc1ccc(C(C)=O)cc1`: the outcome in assay [1], in assay [5] and in assay [6] was inactive. For the same compound, the Potency entry in assay [2], in assay [3], in [4] and in assay [7] was “inactive” throughout.
With `CCCC[O][Al]([O]CCCC)[O]CCCC`, the call in assay [1], in assay [5] and in assay [6] was inactive. Further, the Potency result in assay [2], in assay [3], in [4] and in assay [7] was “inactive” each time.
Take `CC(C)(C)C(=O)CC(=O)C(C)(C)C`: the compound was called inactive in assay [1], in [5] and in [6]. Further, the Potency entry in assay [2], in assay [3], in [4] and in assay [7] was “inactive” in each case.
On to `C=CCn1cc[n+](C)c1`, for which the compound was called inactive in assay [1], in assay [5] and in assay [6]. The Potency result in assay [2], in assay [3], in assay [4] and in assay [7] was “inactive” throughout.

Source of the values: PubChem BioAssay (Tox21).
